In article PMC7862700, “An all-to-all approach to the identification of sequence-specific readers for epigenetic DNA modifications on cytosine” one finds binding signal data, which are given here for seven sequences.

What all share (assay): DAPPL (digital affinity profiling via proximity ligation, sequencing); 10 mM Tris-HCl pH 7.5, 50 mM NaCl, 1 mM DTT, 4% glycerol, room temperature, 30 min; GST-TFs on glutathione beads, 16-mer random dsDNA library, 0.1% formaldehyde crosslink after washing; high values mean tight binding
Common to all, as to conditions: protein: recombinant; tags: N-terminal GST; dsDNA, one strand shown

One test has as its target T1, ERF (Homo sapiens, UniProt P50548 1-548).
T1 sequence: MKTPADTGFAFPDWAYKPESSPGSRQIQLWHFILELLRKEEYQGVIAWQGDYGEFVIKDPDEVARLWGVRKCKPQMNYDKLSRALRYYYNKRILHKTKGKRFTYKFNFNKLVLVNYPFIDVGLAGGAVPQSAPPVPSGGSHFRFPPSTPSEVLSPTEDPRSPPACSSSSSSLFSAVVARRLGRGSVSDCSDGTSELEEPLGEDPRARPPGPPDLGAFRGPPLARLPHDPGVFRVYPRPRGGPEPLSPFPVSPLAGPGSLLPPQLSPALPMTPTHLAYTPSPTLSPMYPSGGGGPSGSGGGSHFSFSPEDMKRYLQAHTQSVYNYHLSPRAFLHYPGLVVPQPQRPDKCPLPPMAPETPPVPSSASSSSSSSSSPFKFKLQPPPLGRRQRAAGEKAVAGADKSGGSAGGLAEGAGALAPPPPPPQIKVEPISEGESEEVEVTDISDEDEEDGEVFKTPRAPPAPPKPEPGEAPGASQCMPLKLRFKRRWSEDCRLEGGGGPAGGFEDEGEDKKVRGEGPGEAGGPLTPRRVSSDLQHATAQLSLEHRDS
A digest of the protocol: (§1)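 Each value of binding signal is a hexamer's read frequency for a factor divided by the same hexamer's frequency in the tag-only sample. Barcoded, bead-captured GST fusions of human transcription factors made in yeast were pooled with that sample and incubated with 200 nmole of a random double-stranded 16-mer DNA library in Tris/NaCl/DTT/glycerol buffer at room temperature for 30 min. Washing, 0.1% formaldehyde crosslinking, proximity ligation, PCR and Illumina NextSeq500 sequencing followed.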

In the next test the target is T2, ETV3L (Homo sapiens, UniProt Q6ZN32 1-361).
T2 sequence: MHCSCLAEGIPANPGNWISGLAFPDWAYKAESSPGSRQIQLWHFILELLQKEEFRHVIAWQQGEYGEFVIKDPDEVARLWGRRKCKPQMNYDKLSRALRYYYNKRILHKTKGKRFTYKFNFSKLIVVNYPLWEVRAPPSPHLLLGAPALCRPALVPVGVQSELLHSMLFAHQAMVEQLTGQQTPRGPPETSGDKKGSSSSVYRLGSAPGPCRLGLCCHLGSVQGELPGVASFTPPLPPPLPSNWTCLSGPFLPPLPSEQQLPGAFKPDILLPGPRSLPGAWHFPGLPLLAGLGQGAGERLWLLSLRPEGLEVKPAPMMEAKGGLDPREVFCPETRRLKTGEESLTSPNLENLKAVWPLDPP
In a few lines: as §1

The target of another test is T3, ETS2 (Homo sapiens, UniProt P15036 1-469).
T3 sequence: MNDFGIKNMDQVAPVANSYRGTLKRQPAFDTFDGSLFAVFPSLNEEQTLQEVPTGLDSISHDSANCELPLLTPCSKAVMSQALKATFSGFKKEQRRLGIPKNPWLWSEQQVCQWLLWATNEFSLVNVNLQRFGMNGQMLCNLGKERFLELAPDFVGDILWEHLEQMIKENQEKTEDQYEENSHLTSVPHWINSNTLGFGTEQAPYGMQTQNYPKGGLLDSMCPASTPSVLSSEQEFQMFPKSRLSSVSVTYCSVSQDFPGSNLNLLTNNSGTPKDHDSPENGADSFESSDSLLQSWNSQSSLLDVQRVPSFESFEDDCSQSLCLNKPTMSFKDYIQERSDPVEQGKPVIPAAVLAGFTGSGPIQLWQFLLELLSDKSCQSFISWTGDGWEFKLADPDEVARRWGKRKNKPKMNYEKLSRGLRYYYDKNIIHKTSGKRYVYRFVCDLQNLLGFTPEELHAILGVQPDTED
A digest of the protocol: as §1

For the next test, the target named is T4, SPDEF (Homo sapiens, UniProt O95238 1-335).
T4 sequence: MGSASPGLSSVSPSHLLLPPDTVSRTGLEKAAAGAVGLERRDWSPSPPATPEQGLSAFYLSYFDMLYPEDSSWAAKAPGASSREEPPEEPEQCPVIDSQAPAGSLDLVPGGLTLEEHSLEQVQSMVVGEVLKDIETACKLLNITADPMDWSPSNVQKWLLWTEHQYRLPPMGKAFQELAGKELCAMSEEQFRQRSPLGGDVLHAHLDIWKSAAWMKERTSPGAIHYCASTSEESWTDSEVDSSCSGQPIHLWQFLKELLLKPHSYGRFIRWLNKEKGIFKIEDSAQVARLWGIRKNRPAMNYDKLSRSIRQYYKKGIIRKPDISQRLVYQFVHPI
A digest of the protocol:
as §1

For a further test, the target named is T5, ETV7 (Homo sapiens, UniProt Q9Y603 1-341).
T5 sequence: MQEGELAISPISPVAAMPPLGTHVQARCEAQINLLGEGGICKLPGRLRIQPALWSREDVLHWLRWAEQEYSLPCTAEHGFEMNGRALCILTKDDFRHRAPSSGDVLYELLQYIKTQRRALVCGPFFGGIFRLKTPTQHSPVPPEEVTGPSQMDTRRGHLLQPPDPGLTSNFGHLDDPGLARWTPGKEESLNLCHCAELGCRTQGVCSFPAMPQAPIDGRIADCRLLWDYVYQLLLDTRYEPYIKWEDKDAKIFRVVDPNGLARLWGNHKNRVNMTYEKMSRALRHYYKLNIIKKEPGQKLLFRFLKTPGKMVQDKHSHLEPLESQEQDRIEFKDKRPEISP
A digest of the protocol: as §1

In a further test the target is T6, ETV3 (Homo sapiens, UniProt P41162-2 1-143).
T6 sequence: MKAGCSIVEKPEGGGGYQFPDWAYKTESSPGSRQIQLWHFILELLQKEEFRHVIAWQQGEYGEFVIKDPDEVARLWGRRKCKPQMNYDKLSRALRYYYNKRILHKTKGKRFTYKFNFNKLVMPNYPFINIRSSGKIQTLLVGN
In a few lines: as §1

A further test concerns the target ETV6 (Homo sapiens, UniProt P41212 1-452). In a few lines:
as §1

The target in a further test is T7, ELF5 (Homo sapiens, UniProt Q9UKW6-2 1-255).
T7 sequence: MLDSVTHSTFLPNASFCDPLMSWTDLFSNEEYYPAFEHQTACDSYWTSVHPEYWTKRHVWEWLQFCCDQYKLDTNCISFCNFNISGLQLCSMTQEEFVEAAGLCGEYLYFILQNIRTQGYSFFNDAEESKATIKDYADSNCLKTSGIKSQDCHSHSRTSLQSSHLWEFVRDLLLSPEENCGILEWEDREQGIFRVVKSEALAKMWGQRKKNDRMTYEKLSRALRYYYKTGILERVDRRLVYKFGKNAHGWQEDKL
In a few lines:
as §1

ETV6, sequence (P41212 whole entry): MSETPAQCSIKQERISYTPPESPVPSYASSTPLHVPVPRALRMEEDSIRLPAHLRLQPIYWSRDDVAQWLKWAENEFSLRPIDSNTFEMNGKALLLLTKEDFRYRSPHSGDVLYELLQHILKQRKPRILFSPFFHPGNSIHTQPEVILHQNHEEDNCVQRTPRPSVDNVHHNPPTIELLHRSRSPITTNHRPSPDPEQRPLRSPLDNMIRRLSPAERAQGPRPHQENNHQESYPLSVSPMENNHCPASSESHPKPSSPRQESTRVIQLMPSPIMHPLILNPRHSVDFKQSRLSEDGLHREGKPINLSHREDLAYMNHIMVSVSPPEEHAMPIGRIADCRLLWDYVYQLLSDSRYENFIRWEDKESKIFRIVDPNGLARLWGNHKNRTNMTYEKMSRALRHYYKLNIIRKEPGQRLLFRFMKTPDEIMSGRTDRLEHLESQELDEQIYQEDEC

With TGACTA, the binding signal with ERF is 1.14 fold enrichment (6-mer frequency, TF over GST control); with ETV3L, 1.08 fold enrichment (6-mer frequency, TF over GST control); in the test with ETS2 it was 1.04 fold enrichment (6-mer frequency, TF over GST control); in the test with SPDEF, 1.08 fold enrichment (6-mer frequency, TF over GST control); with ETV7 it was 1.07 fold enrichment (6-mer frequency, TF over GST control); in the test with ETV3, 1.05 fold enrichment (6-mer frequency, TF over GST control). Further, the binding signal in the test with ETV6 is 1.15 fold enrichment (6-mer frequency, TF over GST control).
As to GCATTC, the binding signal with ERF is 1.16 fold enrichment (6-mer frequency, TF over GST control); with ETV3L it was 1.07 fold enrichment (6-mer frequency, TF over GST control); in the test with ETS2, 1.08 fold enrichment (6-mer frequency, TF over GST control); with SPDEF, 1.1 fold enrichment (6-mer frequency, TF over GST control); with ELF5, 1.06 fold enrichment (6-mer frequency, TF over GST control); with ETV3, 1.17 fold enrichment (6-mer frequency, TF over GST control). Further, the binding signal in the test with ETV6 is 1.19 fold enrichment (6-mer frequency, TF over GST control).
In the case of CCGTAA, the binding signal is 1.08 fold enrichment (6-mer frequency, TF over GST control) with ERF; 1.12 fold enrichment (6-mer frequency, TF over GST control) with ETV3L; 1.16 fold enrichment (6-mer frequency, TF over GST control) in the test with ETS2; 1.2 fold enrichment (6-mer frequency, TF over GST control) in the test with SPDEF; 1.22 fold enrichment (6-mer frequency, TF over GST control) with ELF5; 1.12 fold enrichment (6-mer frequency, TF over GST control) in the test with ETV3. The binding signal with ETV6 is 1.08 fold enrichment (6-mer frequency, TF over GST control).
As for GCGCCC, the binding signal with ERF is 1.18 fold enrichment (6-mer frequency, TF over GST control); in the test with ETV3L, 1.2 fold enrichment (6-mer frequency, TF over GST control); with ETS2, 1.05 fold enrichment (6-mer frequency, TF over GST control); in the test with SPDEF, 1.13 fold enrichment (6-mer frequency, TF over GST control); with ETV3 it was 1.2 fold enrichment (6-mer frequency, TF over GST control); with ETV6 it was 1.03 fold enrichment (6-mer frequency, TF over GST control).
Regarding CTCAGA, the binding signal in the test with ERF was 1.21 fold enrichment (6-mer frequency, TF over GST control); with ETV3L, 1.06 fold enrichment (6-mer frequency, TF over GST control); in the test with ETS2, 1.02 fold enrichment (6-mer frequency, TF over GST control); with SPDEF, 1.11 fold enrichment (6-mer frequency, TF over GST control); with ELF5, 1.03 fold enrichment (6-mer frequency, TF over GST control); in the test with ETV3, 1.01 fold enrichment (6-mer frequency, TF over GST control). The binding signal with ETV6 is 1.13 fold enrichment (6-mer frequency, TF over GST control).
As to TCACAA, the binding signal with ERF is 1.23 fold enrichment (6-mer frequency, TF over GST control); in the test with ETV3L, 1.14 fold enrichment (6-mer frequency, TF over GST control); with ETS2 it was 1.23 fold enrichment (6-mer frequency, TF over GST control); with SPDEF it was 1.19 fold enrichment (6-mer frequency, TF over GST control); with ELF5, 1.11 fold enrichment (6-mer frequency, TF over GST control); with ETV3, 1.08 fold enrichment (6-mer frequency, TF over GST control). Also, the binding signal with ETV6 is 1.03 fold enrichment (6-mer frequency, TF over GST control).
Take TAGGTT: the binding signal is 1.06 fold enrichment (6-mer frequency, TF over GST control) with ERF; 1.08 fold enrichment (6-mer frequency, TF over GST control) with ETV3L; 1.06 fold enrichment (6-mer frequency, TF over GST control) with ETS2; 1.17 fold enrichment (6-mer frequency, TF over GST control) in the test with SPDEF; 1.06 fold enrichment (6-mer frequency, TF over GST control) with ELF5; 1.14 fold enrichment (6-mer frequency, TF over GST control) with ETV3. Besides, the binding signal with ETV6 was 1.16 fold enrichment (6-mer frequency, TF over GST control).
